# Measured values taken from PubChem BioAssay.
# “And” between values parts separate entries of the source, which are not always exact repeats. Equal values may be shown once. The source made the active and inactive calls.
# Columns and labels:
# [1] = test system: Plasmodium falciparum Sir2 (PF13_0152, Sir2A); test: Plasmodium falciparum Sir2A binding compounds – biochemical, small-molecule microarray, 635 nm fluorescence, primary screen (AID 1098); details: fluorescence 635 nm, higher = more signal;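 note: score merges spot fluorescence intensity with its signal-to-noise ratio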
# [2] = probe aDKK1 binding to arrayed compounds – biochemical, biotinylated probe, 635/667 nm fluorescence, primary screen (AID 1099); details: small-molecule microarray, higher = more signal;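 note: score merges 667nm spot fluorescence with signal to noise across triplicate slides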
# [3] = probe aCHRDL2 binding to arrayed compounds – biochemical, biotinylated probe, 635/667 nm fluorescence, primary screen (AID 1100); details: small-molecule microarray, higher = more signal
# [4] = change in splice reporter luminescence, either direction, cell-based, HEK293, spliceosome inhibition project, primary screen (AID 1101); details: HEK293 splicing luciferase reporter, 24 h, higher = more signal, called active from +8 up or from −8 down;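 note: HEK293 cells carrying a splicing-competent luciferase reporter gene; test concentration not given here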
# [5] = molecular target: Fibroblast growth factor 10 (Homo sapiens) (UniProt O15520); test: compounds binding fibroblast growth factor 10 – biochemical, small-molecule microarray, 635 nm fluorescence, primary screen (AID 1102); details: FGF10 binding, fluorescence 635 nm, higher = more signal
# Chain of Fibroblast growth factor 10 (Homo sapiens) (O15520 whole entry, looked up): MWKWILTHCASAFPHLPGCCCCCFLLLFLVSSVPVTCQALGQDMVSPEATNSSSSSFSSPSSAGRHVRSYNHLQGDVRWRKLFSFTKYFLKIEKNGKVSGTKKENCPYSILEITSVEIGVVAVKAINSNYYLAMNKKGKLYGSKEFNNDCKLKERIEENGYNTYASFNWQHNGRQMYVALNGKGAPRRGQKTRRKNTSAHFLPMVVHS
# [6] = test system: glycogen synthase kinase-3 (GSK3A per assay name; protocol says GSK3B); test: compounds binding glycogen synthase kinase-3 – biochemical, small-molecule microarray, 635 nm fluorescence, GSK3A, primary screen (AID 1103); details: fluorescence 635 nm, higher = more signal; note: the record names both GSK3A and GSK3B
# [7] = molecular target: Epidermal growth factor receptor (Homo sapiens) (UniProt P00533); test: compounds binding epidermal growth factor receptor – biochemical, small-molecule microarray, 635 nm fluorescence, primary screen (AID 1104); details: EGFR binding, higher = more signal;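 note: score merges 667 nm emission intensity with spot signal to noise over triplicate slides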
# Chain of Epidermal growth factor receptor (Homo sapiens) (P00533 whole entry, looked up): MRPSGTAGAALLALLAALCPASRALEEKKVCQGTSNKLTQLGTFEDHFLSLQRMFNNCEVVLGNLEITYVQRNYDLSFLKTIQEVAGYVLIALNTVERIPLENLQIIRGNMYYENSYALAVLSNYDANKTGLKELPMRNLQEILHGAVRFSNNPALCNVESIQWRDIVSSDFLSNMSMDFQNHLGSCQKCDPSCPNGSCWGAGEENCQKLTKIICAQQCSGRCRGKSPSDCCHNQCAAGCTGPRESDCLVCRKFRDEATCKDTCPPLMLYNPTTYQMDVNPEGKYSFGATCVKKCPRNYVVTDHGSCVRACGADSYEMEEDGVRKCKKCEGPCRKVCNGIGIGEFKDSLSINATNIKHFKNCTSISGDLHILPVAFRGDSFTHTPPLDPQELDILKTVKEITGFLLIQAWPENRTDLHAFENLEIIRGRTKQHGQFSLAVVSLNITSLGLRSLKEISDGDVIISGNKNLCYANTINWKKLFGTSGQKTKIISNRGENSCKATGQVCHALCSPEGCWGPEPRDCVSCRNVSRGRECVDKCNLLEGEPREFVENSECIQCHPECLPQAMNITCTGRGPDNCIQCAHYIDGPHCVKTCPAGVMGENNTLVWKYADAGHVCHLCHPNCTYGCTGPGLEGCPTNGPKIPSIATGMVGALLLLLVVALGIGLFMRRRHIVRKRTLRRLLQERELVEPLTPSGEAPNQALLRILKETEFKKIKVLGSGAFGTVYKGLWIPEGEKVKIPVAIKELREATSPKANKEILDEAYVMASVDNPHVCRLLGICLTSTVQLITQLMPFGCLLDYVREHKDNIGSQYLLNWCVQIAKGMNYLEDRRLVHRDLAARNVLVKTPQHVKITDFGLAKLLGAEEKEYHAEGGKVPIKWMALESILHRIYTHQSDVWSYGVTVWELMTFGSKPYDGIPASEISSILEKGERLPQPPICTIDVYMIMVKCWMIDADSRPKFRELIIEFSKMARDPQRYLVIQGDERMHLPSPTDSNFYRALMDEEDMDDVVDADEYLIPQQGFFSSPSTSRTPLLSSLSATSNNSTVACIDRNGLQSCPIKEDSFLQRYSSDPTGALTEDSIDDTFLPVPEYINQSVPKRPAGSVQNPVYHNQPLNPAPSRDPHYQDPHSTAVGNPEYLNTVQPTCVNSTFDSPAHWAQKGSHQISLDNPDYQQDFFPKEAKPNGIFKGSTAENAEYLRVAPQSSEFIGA
# [8] = molecular target: Follistatin-related protein 3 (Homo sapiens) (UniProt O95633); test: compounds binding follistatin-related protein 3 – biochemical, small-molecule microarray, 635 nm fluorescence, primary screen (AID 1105); details: FSTL3 binding, higher = more signal;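 note: score merges emission near 667 nm and signal to noise per printed spot across three slides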
# Chain of Follistatin-related protein 3 (Homo sapiens) (O95633 whole entry, looked up): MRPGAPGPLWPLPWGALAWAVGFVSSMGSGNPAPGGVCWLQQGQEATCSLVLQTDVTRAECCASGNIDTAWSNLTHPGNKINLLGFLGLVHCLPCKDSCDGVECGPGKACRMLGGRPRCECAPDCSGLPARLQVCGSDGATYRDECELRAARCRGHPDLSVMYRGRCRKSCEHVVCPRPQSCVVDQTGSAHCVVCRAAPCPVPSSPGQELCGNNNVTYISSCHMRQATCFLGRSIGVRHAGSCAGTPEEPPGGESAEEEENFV
# [9] = molecular target: Dickkopf-related protein 1 (Homo sapiens) (UniProt O94907); test: small molecules binding DKK1 protein – biochemical, small-molecule microarray, 635 nm fluorescence scan, primary screen (AID 1106); details: higher = more signal;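 note: score merges emission near 667 nm with signal to noise over three replicate slides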
# Chain of Dickkopf-related protein 1 (Homo sapiens) (O94907 whole entry, looked up): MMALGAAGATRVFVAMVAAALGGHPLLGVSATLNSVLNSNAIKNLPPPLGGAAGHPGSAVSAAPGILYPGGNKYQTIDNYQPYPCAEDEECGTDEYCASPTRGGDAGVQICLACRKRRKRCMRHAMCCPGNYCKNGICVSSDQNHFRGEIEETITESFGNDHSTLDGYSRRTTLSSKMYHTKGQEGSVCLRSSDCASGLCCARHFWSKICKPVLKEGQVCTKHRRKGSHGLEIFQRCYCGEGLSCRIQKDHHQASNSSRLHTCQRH
# [10] = test system: Inhibin beta A chain (activin A); test: small molecules binding activin A – biochemical, small-molecule microarray, 635 nm fluorescence scan, primary screen (AID 1107); details: INHBA, higher = more signal;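 note: mouse activin A protein probed at 4.33 µg/mL on printed slides; score merges bound-protein fluorescence near 667 nm with spot signal-to-noise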
# [11] = test system: Human papillomavirus type 1a protein E7 (residues 44-93); test: small molecules binding HPV E7 44-93 – biochemical, small-molecule microarray, residues 44-93, 635 nm fluorescence, primary screen (AID 1108); details: fluorescence 635 nm, higher = more signal;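 note: E7 fragment applied at 1 µg/mL in TBST for 1 h at 4 C; score combines spot fluorescence with its signal to noise ratio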
# [12] = hepatitis C replication reporter changes, two-sided – Huh7 cells, luciferase reporter, HCV replication inhibitor project, primary screen (AID 1109); details: Huh7 HCV replicon luciferase reporter, 48 h; higher = more signal;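 note: huh7 hepatoma cells harbouring a luciferase neomycin HCV replicon reporter; luciferase luminescence as measure of HCV replicon replication; test concentration not given here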
# [13] = molecular target: Left-right determination factor 2 (Homo sapiens) (UniProt O00292); test: small molecules binding LEFTY2 protein – biochemical, small-molecule microarray, 635 nm fluorescence scan, primary screen (AID 1110); details: higher = more signal
# Chain of Left-right determination factor 2 (Homo sapiens) (O00292 whole entry, looked up): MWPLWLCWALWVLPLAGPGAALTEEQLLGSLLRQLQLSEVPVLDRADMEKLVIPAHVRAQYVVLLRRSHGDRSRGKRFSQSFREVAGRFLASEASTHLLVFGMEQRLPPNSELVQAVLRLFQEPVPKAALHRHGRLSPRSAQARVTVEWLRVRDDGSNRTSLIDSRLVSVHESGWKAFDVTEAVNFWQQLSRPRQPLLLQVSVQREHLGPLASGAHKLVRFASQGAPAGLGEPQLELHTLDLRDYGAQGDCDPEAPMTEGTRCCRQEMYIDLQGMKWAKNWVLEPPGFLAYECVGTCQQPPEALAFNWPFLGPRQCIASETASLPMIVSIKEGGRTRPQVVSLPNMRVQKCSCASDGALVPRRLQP
# [14] = molecular target: Calmodulin-1 (Homo sapiens) (UniProt P0DP23); test: small molecules binding calmodulin-1 with EGTA – biochemical, small-molecule microarray, Cy5-labelled CALM1, profiling panel (AID 1111); details: Cy5-CALM1 binding fluorescence, higher = more signal;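 note: labelled calmodulin applied in Tris saline Tween buffer holding calcium plus EGTA and DTT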
# [15] = molecular target: Calmodulin-1 (Homo sapiens) (UniProt P0DP23); test: small molecules binding Ca-loaded calmodulin-1 – biochemical, small-molecule microarray, Cy5-labelled CALM1, plus calcium, artefact control for SMM control-protein annotation, profiling panel (AID 1112); details: Cy5-CALM1 binding fluorescence, higher = more signal;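 note: score merges spot fluorescence with signal to noise from triplicate slides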
# [16] = probe aWnt5a binding to arrayed compounds – biochemical, biotinylated probe, 635/667 nm fluorescence, primary screen (AID 1113); details: small-molecule microarray, higher = more signal;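 note: score merges 667 nm fluorescence intensity with signal-to-noise per printed feature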
# [17] = probe aShh binding to arrayed compounds – biochemical, biotinylated probe, 635/667 nm fluorescence, primary screen (AID 1114); details: small-molecule microarray, higher = more signal;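 note: probe is biotin-labelled aShh protein from a stem cell growth factor screen; measures binding of labelled protein to compounds printed on the slide; score merges feature fluorescence at 667 nm with signal-to-noise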
# [18] = probe aNog binding to arrayed compounds – biochemical, biotinylated probe, 635/667 nm fluorescence, primary screen (AID 1115); details: small-molecule microarray, higher = more signal;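 note: probe is biotinylated aNog protein used at 0.15 µg/mL for 1 h at 4 C; z-score combines 667 nm fluorescence of each spot with its signal to noise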
# [19] = molecular target: Torsin-1A-interacting protein 1 (Homo sapiens) (UniProt Q5JTV8); test: compound microarray binding of lysate hLAP1 – cell lysate, small-molecule microarray, COS7 lysate, 635/667 nm fluorescence, primary screen (AID 1116); details: 635 nm fluorescence, higher = more signal
# Chain of Torsin-1A-interacting protein 1 (Homo sapiens) (Q5JTV8 whole entry, looked up): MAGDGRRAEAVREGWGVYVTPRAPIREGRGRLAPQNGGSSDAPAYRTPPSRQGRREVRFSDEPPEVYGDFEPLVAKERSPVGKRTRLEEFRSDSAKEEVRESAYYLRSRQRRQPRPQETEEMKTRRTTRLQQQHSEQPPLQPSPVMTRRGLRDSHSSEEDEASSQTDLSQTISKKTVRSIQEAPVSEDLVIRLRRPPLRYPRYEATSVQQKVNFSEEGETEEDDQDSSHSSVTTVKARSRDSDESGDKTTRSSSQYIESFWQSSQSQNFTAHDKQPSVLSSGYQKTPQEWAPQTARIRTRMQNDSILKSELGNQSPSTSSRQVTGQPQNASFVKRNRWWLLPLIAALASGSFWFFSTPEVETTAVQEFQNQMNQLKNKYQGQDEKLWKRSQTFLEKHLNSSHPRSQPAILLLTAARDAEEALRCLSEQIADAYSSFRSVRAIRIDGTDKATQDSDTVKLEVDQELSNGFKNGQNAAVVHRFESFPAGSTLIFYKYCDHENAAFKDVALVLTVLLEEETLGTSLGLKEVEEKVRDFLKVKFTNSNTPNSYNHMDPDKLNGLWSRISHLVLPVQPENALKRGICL
# [20] = molecular target: Alpha-bungarotoxin (Bungarus multicinctus) (UniProt P60615); test: compounds binding labelled alpha-BTX control protein – biochemical, small-molecule microarray, Alexa647 label, 635/667 nm fluorescence, artefact control for SMM control protein annotation, profiling panel (AID 1117); details: alpha-BTX-A647 binding fluorescence, higher = more signal
# Chain of Alpha-bungarotoxin (Bungarus multicinctus) (P60615 whole entry, looked up): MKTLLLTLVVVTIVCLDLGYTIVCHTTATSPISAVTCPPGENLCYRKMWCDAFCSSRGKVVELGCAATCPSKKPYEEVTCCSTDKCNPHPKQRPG
smiles,measurement,setting,value
C=C[C@@H](C)[C@H](O)c1ccc(O)c2ccccc12,composite z-score,[1],1.09 and 0.905
same,composite z-score,[2],-0.493 and -0.379
same,composite z-score,[3],-0.289 and 0.255
same,z-score,[4],0.126 (inactive) and 0.292 (inactive)
same,composite z-score,[5],-0.309 and -0.862
same,composite z-score,[6],-0.347 and -0.958
same,composite z-score,[7],0.617 and -0.987
same,composite z-score,[8],0.294 and -0.579
same,composite z-score,[9],0.481 and -0.33
same,composite z-score,[10],1.53 and 1.13
same,composite z-score,[11],-0.54 and -1.74
same,z-score,[12],-0.857 and -0.0113
same,composite z-score,[13],0.265 and -0.863
same,composite z-score,[14],-1.27 and -1.29
same,composite z-score,[15],-1.21 and -1.19
same,composite z-score,[16],-0.224 and -0.283
same,composite z-score,[17],-0.0035 and -0.0709
same,composite z-score,[18],-0.157 and -0.299
same,composite z-score,[19],-0.444 and -0.659
same,composite z-score,[20],-0.286 and -0.508
CCCCN1CC=CC23O[C@@H]4C=CCCOC(=O)C4[C@H]2C(=O)N(C(C)CO)[C@@H]3C1=O (stereo not given in full),composite z-score,[1],0.381 and 0.0105
same,composite z-score,[2],-0.286 and -0.221
same,composite z-score,[3],0.473 and -0.194
same,z-score,[4],0.856 (inactive) and -0.0825 (inactive)
same,composite z-score,[5],-0.346 and 0.232
same,composite z-score,[6],-0.662 and -0.551
same,composite z-score,[7],-0.683 and -0.191
same,composite z-score,[8],-0.934 and -0.0066
same,composite z-score,[9],-0.135 and 0.176
same,composite z-score,[10],0.958 and 1.07
same,composite z-score,[11],0.228 and -0.107
same,z-score,[12],-0.797 and -0.144
same,composite z-score,[13],-0.321 and 0.0741
same,composite z-score,[14],-0.495 and 0.257
same,composite z-score,[15],-0.396 and 0.473
same,composite z-score,[16],-0.0403 and -0.154
same,composite z-score,[17],0.171 and 0.0637
same,composite z-score,[18],0.179 and 0.0775
same,composite z-score,[19],-0.19 and 0.191
same,composite z-score,[20],-0.44 and -0.137
C[N+](C)(C)CCCCCCNC(=O)[C@H]1C[C@H]2C(=O)N[C@@H](CCCC[N+](C)(C)C)C(=O)N2[C@H]1c1cccc(OCCO)c1,composite z-score,[1],1.73 and 1.42
same,composite z-score,[2],-0.0501 and 1.08
same,composite z-score,[3],-0.148 and 0.62
same,z-score,[4],-0.159 (inactive) and 0.257 (inactive)
same,composite z-score,[5],1.2 and 0.913
same,composite z-score,[6],0.898 and 0.613
same,composite z-score,[7],0.111 and 0.558
same,composite z-score,[8],1.44 and 0.262
same,composite z-score,[9],1.34 and 1.55
same,composite z-score,[10],0.589 and 1.36
same,composite z-score,[11],0.519 and 0.362
same,z-score,[12],1.38 and 1.18
same,composite z-score,[13],1.35 and 1.04
same,composite z-score,[14],-0.742 and -0.31
same,composite z-score,[15],-0.458 and 0.0972
same,composite z-score,[16],-0.0981 and -0.0478
same,composite z-score,[17],-0.291 and -0.167
same,composite z-score,[18],-0.0855 and 0.304
same,composite z-score,[19],0.953 and 0.544
same,composite z-score,[20],0.433 and -0.3
CC(C)OC(=O)C=C1C[C@@H](c2ccccc2)O[C@@H](c2ccccc2)O1,composite z-score,[1],0.733 and 1.54
same,composite z-score,[2],0.164 and 0.272
same,composite z-score,[3],0.0614 and 0.847
same,z-score,[4],0.0661 (inactive) and 2.56 (inactive)
same,composite z-score,[5],1.45 and 1.42
same,composite z-score,[6],1.34 and 1.31
same,composite z-score,[7],0.65 and 0.664
same,composite z-score,[8],1.44 and 1.41
same,composite z-score,[9],0.527 and 0.481
same,composite z-score,[10],-0.0632 and 1.05
same,composite z-score,[11],1.48 and 1.45
same,z-score,[12],-2.1 and -1.36
same,composite z-score,[13],0.826 and 0.795
same,composite z-score,[14],0.056 and 1.23
same,composite z-score,[15],-0.147 and -0.505
same,composite z-score,[16],0.166 and 0.0915
same,composite z-score,[17],-0.185 and 0.131
same,composite z-score,[18],0.286 and 0.403
same,composite z-score,[19],1.3 and 1.28
same,composite z-score,[20],1.03 and 1.75
C=CCN(C(=O)C1N(CCOCCO)C(=O)C2C(C(=O)O)C3C=CC21O3)C(C)(C)C (stereo not given),composite z-score,[1],1.73 and -1.59
same,composite z-score,[2],-0.128 and -0.31
same,composite z-score,[3],0.867 and 0.619
same,z-score,[4],-0.235 (inactive) and 0.32 (inactive)
same,composite z-score,[5],-1.8 and -1.24
same,composite z-score,[6],-1.76 and -0.852
same,composite z-score,[7],-2.23 and -1.56
same,composite z-score,[8],-2.47 and -1.69
same,composite z-score,[9],-2.47 and -1.32
same,composite z-score,[10],-1.84 and -3.28
same,composite z-score,[11],-1.22 and -1.53
same,z-score,[12],0.178 and 0.975
same,composite z-score,[13],-4.53 and -1.35
same,composite z-score,[14],-0.219 and -0.133
same,composite z-score,[15],0.785 and 0.498
same,composite z-score,[16],-0.27 and -0.352
same,composite z-score,[17],-0.138 and -0.214
same,composite z-score,[18],-0.158 and -0.509
same,composite z-score,[19],-1.53 and -1.78
same,composite z-score,[20],-0.606 and -0.737
